# Source: PubChem BioAssay AID1851 (National Center for Advancing Translational Sciences (NCATS), 2009)
# Several values for one entry are separate records, joined by “and”; a condition that tells them apart may be missing. Equal entries are not always repeated. Hit rate of the full screen: of about 16,000 compounds, about 4,000 (25%) were called active. About 26% were inconclusive and are not listed. Calls come from the whole dose curve; as a rule, active = well fitted curve in the direction sought with a large enough effect; inconclusive = small, poorly fitted or top-dose-only effect, or effect the other way; inactive = no such curve, though single readings can be large or run the other way. Only a sample is shown. A structure can be active in one record and inactive in another.
# Molecular target: Cytochrome P450 2C9 (Homo sapiens) (UniProt P11712)
# Sequence (P11712 whole entry, looked up): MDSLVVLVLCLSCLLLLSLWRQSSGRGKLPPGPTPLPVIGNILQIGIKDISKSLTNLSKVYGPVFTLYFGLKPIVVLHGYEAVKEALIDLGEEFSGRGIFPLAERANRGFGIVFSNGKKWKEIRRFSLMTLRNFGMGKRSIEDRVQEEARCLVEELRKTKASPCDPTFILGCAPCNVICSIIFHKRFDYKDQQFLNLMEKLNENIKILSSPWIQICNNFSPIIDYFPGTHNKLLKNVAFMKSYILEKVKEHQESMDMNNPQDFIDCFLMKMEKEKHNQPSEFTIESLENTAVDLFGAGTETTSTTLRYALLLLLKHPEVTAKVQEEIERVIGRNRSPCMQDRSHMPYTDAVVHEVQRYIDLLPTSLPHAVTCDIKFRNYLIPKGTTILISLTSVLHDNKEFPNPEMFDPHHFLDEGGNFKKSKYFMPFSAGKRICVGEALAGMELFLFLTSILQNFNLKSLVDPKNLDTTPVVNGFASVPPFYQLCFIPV
# Experiment: Cytochrome panel assay with activity outcomes
# Settings: recombinant CYP, pro-luciferin dealkylation, luminescence, p450-cyp2c9; series mostly up to 57.1 µM
# % is set by controls: 0 for no effect and ±100 for the full control effect.
SMILES,"activity, negative = inhibition",AC50
CCn1c2ccccc2c2nnc(NCCCO)nc21,5.48% [at 11.4 µM] (inactive),–
COC(=O)c1ccc(NC(=O)c2ccccc2NS(=O)(=O)c2ccccc2)cc1,–,0.2 µM (active)
COc1cccc(/C(O)=C2/C(=O)C(=O)N(c3cc(C)on3)C2c2cccs2)c1 (stereo not given),–,14.1 µM (active)
COC(=O)[C@H](C)NC(=O)[C@@H](C)CO,10.7% [at 11.4 µM] (inactive),–
CN(C/C=C\c1ccccc1)Cc1cccc2ccccc12,-24.2% [at 25.6 µM] (inactive),–
CCCCOC(=O)Nc1ccccc1C(=O)OC,–,inactive
N#Cc1c(N)nc2c(c1-c1cccc(O)c1)CCCCCC2,–,8.91 µM (active)
CO[C@H]1COC(=O)C/C=C\[C@H](C)COC(=O)[C@@H](C)NC(=O)C/C=C\[C@@H]1C,-24.8% [at 11.4 µM] (inactive),–
Cc1cccc(C(=O)N2CCN(c3ccc([N+](=O)[O-])c(NCc4ccco4)c3)CC2)c1,–,3.55 µM (active)
COc1ccc2c(c1)C(c1ccc([N+](=O)[O-])cc1)=NNC(c1ccco1)=N2,–,14.1 µM (active)
COC(=O)[C@@]1(Cc2ccc(F)cc2)[C@H]2c3cc(C(=O)N(C)C)n(Cc4ccc(C(F)(F)F)nc4)c3C[C@H]2CN1C(=O)c1ccccc1,–,25.1 µM (active)
O=C(O)/C=C/C(=O)Nc1ccc(F)cc1F,–,inactive
COc1ccc(C(=O)NC(=S)NCc2ccccc2)cc1,–,15.8 µM (active)
Cc1ccccc1OCC(=O)Nc1sc(C(=O)Nc2cccc(C)c2C)c(C)c1C#N,–,inactive
O=c1c(-c2ccc(F)cc2)nc2cnc(N3CCNCC3)nc2n1Cc1cccs1,–,15.8 µM (active)
Fc1cccc(C2NC(=S)NC3=C2N2CCC3CC2)c1 (stereo not given),–,inactive
CCCC(C(=O)Nc1nccs1)c1ccccc1 (stereo not given),–,12.6 µM (active)
COCC(=O)N1CCC2(CCCN(C(=O)Nc3cccc(C#N)c3)C2)CC1,–,inactive
CCCCN(CCCC)CCCOC(=O)c1ccc(N)cc1,-9.19% [at 25.6 µM] (inactive),–
c1csc(CNc2nc(-c3ccoc3)nc3ccccc23)c1,-11.2% [at 2.29 µM] (inactive),–
CNc1ncncc1-c1ccccc1C,-4.77% [at 2.29 µM] (inactive),–
CCS(=O)(=O)N1CCC(C(=O)NCC2CCCO2)CC1 (stereo not given),–,inactive
O=C(Nc1ccc2oc(-c3ccccc3F)nc2c1)c1ccc2c(c1)OCCO2,–,8.91 µM (active)

SMILES,"activity, negative = inhibition",AC50
COCCCNC(=O)C1CC(=O)N(Cc2ccc(OC)cc2)C1 (stereo not given),–,inactive
O=[N+]([O-])c1ccc(CSc2ncnc3c2ncn3[C@@H]2O[C@@H](CO)[C@@H](O)[C@H]2O)cc1,–,inactive
CCN(c1nc(N)c(C(=O)N=C(N)N)nc1Cl)C(C)C,–,inactive
CC(=O)N1CCC2(CCCN(Cc3nccs3)C2)CC1,–,inactive
CC1Cc2ccccc2N1C(=O)CN1C(=O)COc2ccccc21 (stereo not given),–,11.2 µM (active)
CCOC(=O)CSc1ncc(OC)c(Sc2ccc(Cl)cc2)n1,–,0.891 µM (active)
O=C(O)C[C@H](Cc1ccccc1)C(=O)O,-7.58% [at 11.4 µM] (inactive),–
Cc1cc(C)c2cc(C#N)c(NCCOC(=O)c3ccccc3C)nc2c1,–,2.51 µM (active)
CCOC(=O)Cc1csc(NC(=O)c2ccc(Cl)nc2)n1,–,11.2 µM (active)
COc1cccc(Cn2c(NCc3cccnc3)nc3c2c(=O)n(C)c(=O)n3C)c1,–,6.31 µM (active)
CCN1CCN(C(=O)N[C@H](C(=O)N[C@@H]2C(=O)N3C(C(=O)O)=C(CSc4nnnn4C)CS[C@@H]23)c2ccc(O)cc2)C(=O)C1=O,-2.86% [at 25.6 µM] (inactive),–
O=C1NC(c2ccccc2)=NC1(NS(=O)(=O)c1ccccc1)C(F)(F)F (stereo not given),–,inactive
Cc1c(C=NCCOCc2ccccc2)cnn1C,–,inactive
Cc1cc(C(C)(C)C)c(OCCCN2CCOCC2)c(C(C)(C)C)c1,-0.273% [at 11.4 µM] (inactive),–
Cc1cc(C)c(C#N)c(SCc2cc3c(cc2Cl)OCO3)n1,–,3.16 µM (active)
Cc1cccc(OCCn2c(-c3ccco3)nc3ccccc32)c1,–,1.78 µM (active)
O=C(O)CC[C@@H](NC(=O)c1ccccc1C(=O)O)C(=O)O,–,inactive
O=CN1CCN(C[C@H](O)CN2CCCCC2)CC1,-3.16% [at 11.4 µM] (inactive),–
O=C(Cn1cnc([N+](=O)[O-])c1)NCc1ccc(F)cc1,–,inactive
O=C(c1cc(C(F)(F)F)cc(C(F)(F)F)c1)N1CCC2(CC1)CCN(c1ccncc1)CC2,–,inactive
CN(C)CCOC(=O)COc1ccc(Cl)cc1,–,inactive
CCCC(=O)Nc1nnc(CCN2CCCCC2)s1,–,inactive
CCCS(=O)(=O)N1CCCC(C(=O)NCCCN2CCN(c3ccc(F)cc3)CC2)C1 (stereo not given),–,inactive

SMILES,"activity, negative = inhibition",AC50
C/C(=N/NS(=O)(=O)c1ccc(C)cc1)c1cccc(NC(=O)c2cccc(Cl)c2)c1,–,3.98 µM (active)
CN(C)c1nccc(N(Cc2ccccc2)Cc2ccccc2)c1C#N,–,2.24 µM (active)
O=C(O)/C=C\C=C/c1ccc2c(c1)OCO2,-5.25% [at 11.4 µM] (inactive),–
COc1ccc(NC(=O)N2CCC3(CC2)CCN(S(=O)(=O)c2ccccc2)CC3)cc1,–,inactive
CN(Cc1ccco1)c1ncnc2ccc(-c3ccoc3)cc12,-10.5% [at 2.29 µM] (inactive),–
C[C@H](NCCc1ccc(O)cc1)[C@@H](O)c1ccc(O)cc1,–,inactive
CC(C)OC(=O)c1cc2c(OC[C@@H](O)CNC(C)(C)C)cccc2[nH]1,–,inactive
CSCCC(NC=C1C(=O)OC(C)(C)OC1=O)C(=O)O (stereo not given),–,inactive
CCOC(=O)c1ccc(NC(=O)CC2NCCNC2=O)cc1 (stereo not given),–,inactive
Nc1cc(C(=O)O)[nH]c(=O)n1,7.9% [at 11.4 µM] (inactive),–
CCCN=C(N)NCCC[C@H](N)C(=O)O,–,3.98 µM (active)
CN(CC(=O)O)CC(=O)O,-7.68% [at 11.4 µM] (inactive),–
COc1ccc(/C=C/C(=O)c2ccoc2)cc1,–,28.2 µM (active)
COc1ccc(C(=O)N2CCC3(CCCN(C)C3)CC2)cc1,–,inactive
CC(=O)N1CCC2(CC1)CN(C(c1ccccc1)c1ccccc1)C2,–,inactive
c1cncc(-c2cncnc2NCc2cccs2)c1,-1.39% [at 2.29 µM] (inactive),–
FC(F)(F)c1cccc(-c2nc3nc(Cl)c(Cl)nc3[nH]2)c1,–,3.98 µM (active)
COc1ccc(NC(=O)COC(=O)Cn2c(C)nc3ccccc32)cc1OC,–,inactive
CN1c2ccccc2C(O)=C(C(=O)Nc2ccccc2)S1(=O)=O,–,2.82 µM (active)
CS(=O)(=O)Nc1ccc([N+](=O)[O-])cc1OC1CCCCC1,–,inactive
Cc1ccccc1-c1ccc2ncnc(NC3CC3)c2c1,19.9% [at 2.29 µM] (inactive),–
O=C(CSCC(=O)OCn1nnc2ccccc2c1=O)Nc1ccc(Cl)cc1,–,12.6 µM (active)
CCOC(=O)N/N=C1/C[C@@H](O)[C@@H](O)[C@@H]2[C@@H]3C(=O)N(c4cccc(Oc5ccccc5)c4)C(=O)[C@H]3CC[C@H]12,7.2% [at 11.4 µM] (inactive),–

SMILES,"activity, negative = inhibition",AC50
O=C(O)CC[C@@H](C(=O)O)N1C(=O)[C@@H]2[C@@H]3CC[C@H](C3)[C@@H]2C1=O,12.5% [at 11.4 µM] (inactive),–
CCCC(=O)Nc1nc(C(=O)OCC)cs1,–,inactive
CCn1c(CC(C)C)n[nH]c1=S,–,inactive
CS(=O)(=O)N(CC(=O)Nc1cccc(F)c1)c1cccc([N+](=O)[O-])c1,–,3.55 µM (active)
Cc1nc2cnc(N3CCN(C)CC3)nc2n(-c2ccccc2)c1=O,–,inactive
O=S(=O)(c1ccccc1)N1CCC2(CC1)CN(c1ncccn1)C2,–,inactive
CC(C)(CS)C(=O)N1CCC[C@H]1C(=O)O,–,inactive
O=P(O)(O)CCP(=O)(c1ccccc1)c1ccccc1,–,inactive
COc1ccccc1C1CC(c2c(-c3ccccc3)c3cc(Cl)ccc3[nH]c2=O)=NN1S(C)(=O)=O (stereo not given),–,2.82 µM (active)
Cc1cnn(CCC(=O)NNC(=S)Nc2ccc(F)cc2)c1,–,inactive
C=C(CC)C(=O)c1ccc(OCC(=O)O)c(Cl)c1Cl,–,0.631 µM (active)
FC(F)(F)c1ccccc1-c1cncnc1Nc1ccccc1,-0.414% [at 2.29 µM] (inactive),–
COc1cc2nc(N3CC=[N+](C(=O)c4ccco4)CC3)nc(N)c2cc1OC,–,inactive
COc1ccc(NC(=O)CSc2ccc3c4c(cccc24)C(=O)c2ccccc2-3)cc1,–,0.562 µM (active)
CNc1cc(CSC)nc(SCc2ccc(Cl)c(Cl)c2)n1,–,8.91 µM (active)
CCCOc1ccc(-c2nc(N)n[nH]2)cc1,–,inactive
COc1ccc(C(=O)N2CCC[C@@]3(CCN(Cc4cc(C(F)(F)F)cc(C(F)(F)F)c4)C3)C2)cc1,–,inactive
O=C(c1cnccn1)N1CCC2(CCN(Cc3nccs3)CC2)CC1,–,inactive
O=c1cnc2cnc(N3CCOCC3)nc2n1C1CC1,–,inactive
COc1ccc(S(=O)(=O)N(CCc2ccccc2)CC(=O)N2CCOCC2)cc1,–,inactive
CC(C)NC[C@@H](O)COc1ccc(CCOCC2CC2)cc1,–,inactive and 631 nM (active)
